# Measured values reported in the supplement of paper PMC10981050.
# Values joined by “and” are separate entries in the source; they are usually repeats but may differ in a detail not shown here. Identical values can stand only once. Counter-ions that a name gives are not always drawn.
# Columns and labels:
# Assay in all cases: cell viability relative to vehicle control; higher = less cytotoxic
# Settings in all cases: 10 µM
# K562 = test system: K562
# Procedure, shortened: (§1)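 After removal of identity-inconsistent compounds, the Selleck bioactive, kinase and epigenetic probe libraries were screened on CRISPR-edited mutant clones and isogenic wild-type clones of four leukaemia lines. Plates were 384-well, each well holding 2000 cells in 50 µL medium and receiving a single 10 µM acoustically dispensed dose. CellTiter-Glo luminescence was read 48 h later, after the supernatant was taken off. Genedata Screener was used to express viability as percent of the on-plate vehicle control.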
# MARIMO = test system: MARIMO
# Procedure, shortened: as §1
# MOLM14 = test system: MOLM14
# Procedure, shortened: as §1
# OCI-AML2 = test system: OCI-AML2
# Procedure, shortened: as §1
Structure (SMILES),cell viability (K562; SRSF2 genotype: SRSF2 P95H/wt),cell viability (K562; SRSF2 genotype: SRSF2 wt/wt),cell viability (MARIMO; SRSF2 genotype: SRSF2 P95H/wt),cell viability (MARIMO; SRSF2 genotype: SRSF2 wt/wt),cell viability (MOLM14; SRSF2 genotype: SRSF2 P95H/wt),cell viability (MOLM14; SRSF2 genotype: SRSF2 wt/wt),cell viability (OCI-AML2; SRSF2 genotype: P95H/wt),cell viability (OCI-AML2; SRSF2 genotype: wt/wt)
O=c1c(-n2ccnn2)c[nH]n1-c1cc(N2CCOCC2)ncn1 [Molidustat(BAY 85-3934)],96.1% and 100%,90.2%,81.8%,98.1%,87.9%,93.6%,85.2%,87.9%
COc1ccc(-c2cc(=O)c3c(OC)c(OC)c(OC)c(OC)c3o2)cc1 [Tangeretin (Tangeritin)],95.5% and 98.4%,103%,91.7%,90.8%,96%,102%,82.9%,88.1%
Nc1nc(NCCNc2ncc(-n3ccnc3)c(-c3ccc(Cl)cc3Cl)n2)ccc1[N+](=O)[O-],110% and 106%,99.1%,125%,132%,109%,115%,131%,148%
CC(=O)OCC1=C(C(=O)O)N2C(=O)[C@@H](NC(=O)CSc3ccncc3)[C@H]2SC1 [cephapirin sodium],102% and 105%,105%,106%,107%,99.5%,105%,117%,101%
Cc1ccc(=O)n(-c2ccccc2)c1 [Pirfenidone],104% and 107%,103%,103%,103%,97.1%,98.8%,109%,106%
CN(CC(=O)N(Cc1ccc(C2CCCCC2)cc1)c1ccc(C(=O)NO)cc1)S(=O)(=O)c1c(F)c(F)c(F)c(F)c1F,0.47% and 0.41%,0.42%,0.5%,0.67%,0.26%,0.33%,0.18%,0.24%
Cn1nccc1Nc1nccc(-c2cc3c(s2)C(C)(C)N(CCN2CCOCC2)C3=O)n1,77.8% and 81.6%,76.5%,39.5%,40.1%,42.6%,37%,38.6%,43.2%
COC(=O)[C@H](O)[C@@H](NC(=O)c1ccccc1)c1ccccc1,108% and 104%,107%,108%,103%,98.1%,106%,104%,110%
NC(=O)c1ccc(-c2nc(-c3ccc4c(c3)OCCO4)c(-c3ccccn3)[nH]2)cc1,102% and 103%,92.9%,98.5%,103%,97.5%,97.6%,99.6%,96.8%
"CC(=O)c1ccc(O)cc1O [2,4-Dihydroxyacetophenone]",100% and 87%,86.2%,93.5%,99.8%,96%,94.1%,92.3%,94.8%
[F][Ti]([F])([F])[F] [Titanium tetrafluoride],102% and 89.4%,98.7%,99.2%,105%,97.3%,102%,98.9%,99%
CC(=O)O[C@H]1CC/C(C)=C/CC/C(C)=C/C[C@]2(C(C)C)CC[C@@]1(C)O2 [Incensole acetate],85.8% and 85.7%,91.2%,85.1%,89.2%,68.8%,67.7%,84.1%,85.2%
COc1cc2ncnc(Sc3nnc(C)s3)c2cc1OC,52.4% and 59.1%,73.6%,42%,42.1%,5.68%,3.57%,3.76%,16.7%
CN(CCOc1ccc(CC2SC(=O)NC2=O)cc1)c1ccccn1 (stereo unspecified) [Rosiglitazone maleate],98.8% and 97.5%,96%,102%,110%,101%,103%,91.5%,107%
Clc1ccc(NN=C(c2ccccc2)c2ccccn2)nc1,17.9% and 15.3%,20%,3.72%,0.76%,1.65%,0.71%,5.44%,3.14%
C[C@@H]1CCO[C@H]2Cn3cc(C(=O)NCc4ccc(F)cc4F)c(=O)c(O)c3C(=O)N12,84.5% and 87%,77.5%,84.3%,98.4%,94.1%,94%,92%,98.5%
Cc1ccc(NCCCc2ccccc2)c(N)c1,74.3% and 88.2%,83.1%,48.2%,72.4%,69%,72.5%,60.8%,63.5%
COC(=O)CC1CC(c2ccc(O)cc2)=NO1 (stereo unspecified),113% and 102%,104%,102%,112%,77.1%,102%,104%,103%
CC(=O)N1C[C@H](O)C[C@H]1C(=O)O [Oxaceprol],101% and 93.4%,99.3%,104%,109%,96.1%,102%,94.3%,106%
C=C1[C@@H]2CC[C@@H](C2)C1(C)C [Camphene],105% and 102%,106%,102%,111%,95%,108%,98.5%,97.1%
O=C(O)CSCC(=O)NC1CCSC1=O (stereo unspecified) [Erdosteine],101% and 96.3%,97.8%,101%,102%,97.8%,98%,89.9%,96.9%

Structure (SMILES),cell viability (K562; SRSF2 genotype: SRSF2 P95H/wt),cell viability (K562; SRSF2 genotype: SRSF2 wt/wt),cell viability (MARIMO; SRSF2 genotype: SRSF2 P95H/wt),cell viability (MARIMO; SRSF2 genotype: SRSF2 wt/wt),cell viability (MOLM14; SRSF2 genotype: SRSF2 P95H/wt),cell viability (MOLM14; SRSF2 genotype: SRSF2 wt/wt),cell viability (OCI-AML2; SRSF2 genotype: P95H/wt),cell viability (OCI-AML2; SRSF2 genotype: wt/wt)
C[C@H](Nc1ncnc2[nH]cnc12)c1cc2ccc(F)cc2nc1-c1ccccn1,90.3% and 89.3%,91.5%,81.5%,85%,69.2%,67%,64.5%,73.4%
C1CCN2C[C@@H]3C[C@@H](CN4CCCC[C@@H]34)[C@H]2C1 [Sparteine],95% and 97.6%,91.1%,96.8%,94.9%,99%,94.8%,97.5%,94.3%
CS(=O)(=O)c1ccc(-c2nnc(/C=C/c3nnc(-c4ccc(C#N)cc4)o3)n2-c2ccccc2Cl)nc1,105% and 94.2%,101%,104%,108%,106%,103%,99%,110%
C[C@@H](NCCCc1cccc(C(F)(F)F)c1)c1cccc2ccccc12 [AMG-073 HCl (Cinacalcet hydrochloride)],21.9% and 38.4%,19.4%,57.1%,50.4%,27%,24.2%,1.48%,10.2%
CC(C)(C)NC[C@H](O)COc1nsnc1N1CCOCC1 [Timolol Maleate],98.8% and 98.3%,97.4%,101%,106%,99.3%,103%,103%,109%
COc1cc(C[C@H](C)[C@H](C)Cc2ccc3c(c2)OCO3)ccc1O [Anwuligan],88.8% and 87%,87.9%,87%,94.9%,88.3%,83.1%,76.8%,83.5%
CCc1ccc(C(=O)C(C)CN2CCCCC2)cc1 (stereo unspecified) [Eperisone hydrochloride],91.5% and 94.7%,93.1%,81.3%,95.5%,38.1%,70%,33.5%,47.8%
CC(=CCNc1ncnc2c1ncn2C1OC(CO)C(O)C1O)CO (stereo not drawn) [trans-Zeatin-riboside],107% and 105%,108%,99.7%,110%,104%,105%,116%,117%
C[C@H]1CNCCCN1S(=O)(=O)c1cccc2cncc(F)c12 [Ripasudil (K-115)],104% and 103%,108%,101%,106%,74.7%,101%,76.7%,82.9%
COCC[n+]1c2c(n(Cc3cnccn3)c1C)C(=O)c1ccccc1C2=O [YM155 (Sepantronium Bromide)],0.4% and 0.35%,0.47%,0.69%,1.06%,0.33%,0.32%,0.31%,0.36%
CCOC(=O)[C@@H](N)Cc1ccc(-c2cc(O[C@H](c3ccc(Cl)cc3-n3ccc(C)n3)C(F)(F)F)nc(N)n2)cc1 [LX1606 hippurate],64.2% and 52.4%,57.2%,68.9%,72.7%,14.2%,44.5%,4.73%,12.2%
CC(=O)OC/C=C(\C)CCC=C(C)C [Geranyl acetate],102% and 95.2%,107%,104%,112%,99.2%,111%,97.2%,103%
OC(c1cc(C(F)(F)F)nc2c(C(F)(F)F)cccc12)C1CCCCN1 (stereo unspecified) [Mefloquine HCl],0.97% and 1.02%,0.97%,0.56%,0.87%,0.48%,0.44%,0.35%,1.68%
CS(=O)(=O)CCNCc1ccc(-c2ccc3ncnc(Nc4ccc(OCc5cccc(F)c5)c(Cl)c4)c3c2)o1,54.6% and 37%,56.7%,88.7%,90.3%,86.2%,60.6%,65%,59.5%
C[C@H](CCC(=O)O)[C@H]1CC[C@H]2[C@@H]3CC[C@@H]4C[C@H](O)CC[C@]4(C)[C@H]3C[C@H](O)[C@]12C [Deoxycholic acid],94.9% and 86.4%,87.3%,93.7%,103%,94.7%,95%,94.5%,93%
CNC(=O)c1cc(Oc2ccc(NC(=O)Nc3cc(C(C)(C)C)nn3-c3ccc4ncccc4c3)c(F)c2)ccn1 [DCC-2036 (Rebastinib)],28.3% and 35.4%,27.5%,11.8%,4.62%,1.63%,1.54%,3.03%,14%
CCC(C(=O)O)c1ccc(N2Cc3ccccc3C2=O)cc1 (stereo unspecified) [Indobufen],92.1% and 90.3%,102%,91.3%,100%,96.6%,101%,92.2%,98.3%
O=C(O)CNC(=O)c1nc(Cl)c2ccccc2c1O,84.7% and 85.9%,81.2%,80.5%,91.2%,80.2%,89.1%,95.8%,89.8%
CCCc1cc(=O)[nH]c(=S)[nH]1 [Propylthiouracil],107% and 91.6%,94%,93.1%,96.5%,100%,96.8%,106%,110%
CN[C@H]1CN(c2ccc3c(=O)c(C(=O)O)cn(-c4nccs4)c3n2)C[C@@H]1OC [Voreloxin (SNS-595) hydrochloride],74% and 88.4%,79.8%,20.8%,36%,21.3%,7.31%,15.6%,19.9%
CC1CCC2(O)C(C)(C)C3CCC2(C)C1C3 (stereo unspecified) [Patchouli alcohol],92.3% and 85.5%,89.2%,89.5%,102%,91.1%,89.5%,80.6%,93%
